This note sets out measurements from PubChem BioAssay (NCATS).

Inconclusive results are not listed. Active and inactive are the calls of the source. Unless noted, the call rests on the fitted dose curve; in most records, active means well fitted curve in the direction sought with a large enough effect; inconclusive means small, poorly fitted or top-dose-only effect, or another doubt; inactive means no such curve, though single readings can be large; an effect the other way counts as inactive or inconclusive. Where only a bound is given, the exact number is not on record here.

In test [1] the target is Calcium and integrin-binding protein 1 (Homo sapiens) (UniProt Q99828). Briefly: Primary qHTS for Identification of Calcium Integrin Binding Protein 1 (CIB1) Competitor (AID 1508620).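 Further: GST tagged CIB1 binding a fluorescein labelled alphaIIb integrin peptide tracer; top concentration of the series differs between compounds; on the % scale 0 is the no-effect control and ±100 the full control effect.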 The procedure, abridged:
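CIB1-GST (1 uM final) and compound incubated 15 min at room temperature before adding FITC-alphaIIb peptide tracer (100 nM final). Competition for binding read by fluorescence polarization (ex 480, em 540) after another 15 min at room temperature.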
On the technique in general: In qHTS, concentration-response curves come from the screen itself.

The nature of test [2]: Confirmatory qHTS for small molecule stabilizers of the endoplasmic reticulum resident proteome: Secreted ER Calcium Modulated Protein (SERCaMP) assay (AID 1508628). Further: potency means the concentration at half of the fitted maximal effect; nearly all actives have a fitted effect of over 40% in size. The gist of the method: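 GLuc-SERCaMP-expressing SH-SY5Y cells, pretreated 16 h with compound, are challenged with thapsigargin to empty ER calcium stores; after 4 h, coelenterazine is added directly to the medium and luminescence is imaged.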

The target of test [3] is N-terminal Xaa-Pro-Lys N-methyltransferase 1 (Homo sapiens) (UniProt Q9BV86). Put plainly: Confirmatory qHTS for Inhibitors of N-terminal methyltransferase 1 (NTMT1): MTaseGlo Assay (AID 1645874). Further: potency means the concentration at half of the fitted maximal effect; nearly all actives have a fitted effect of over 65% in size. The procedure, abridged:
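Inhibition was derived from luminescence after SAH-to-ATP conversion, scaled between no-enzyme and DMSO wells, then fitted by 4-parameter Hill. Conditions: 125 nM NTMT1, 100 uM SAM, 1 uM SPKRIA, 30 min RT.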

Test [4] has as its target Lysosomal acid glucosylceramidase (Homo sapiens) (UniProt P04062). Put plainly: Glucocerebrosidase-p2 (AID 348; in the data active means potency below about 10 µM; further: potency means the concentration at half of the fitted maximal effect). The note with it: purified GBA, blue fluorogenic substrate, 40 min. The gist of the method:
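Normal human glucocerebrosidase (0.2 nM) with blue fluorogenic substrate (80 uM final) in citrate/phosphate pH 5.9 with 10mM sodium taurocholate, 0.01% tween-20; 40 min RT, NaOH/glycine stop; fluorescence Ex 365/Em 440; AC50 from a titration from 0.6 nM upwards.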

The target in test [5] is Cytochrome P450 1A2 (Homo sapiens) (UniProt P05177). Put plainly: p450-cyp1a2 (AID 410; calls by dose curve; further: potency means the concentration at half of the fitted maximal effect). The gist of the method: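 20nM CYP1A2, 100uM Luciferin-ME (=Km), 100mM KPO4; cpd 10 min RT; +NADPH regen, 60 min RT; stop/detect 20 min; luminescence. Normalized to furafylline 57 uM = full inhibition.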
Test [6] is described as follows: Stat Signaling Pathway (AID 446; active means well fitted curve in either direction with a large enough effect, not every such curve was filed as active;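 further: ME-180 cervical cancer cells given 40 pM IL-6 alongside compound; SIE-controlled beta-lactamase reporter measured as 460/530 nm FRET emission ratio; on the % scale 0 is the no-effect control and ±100 the full control effect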). The note with it: ME-180 (cervical carcinoma) SIE beta-lactamase reporter, IL-6 stimulated, 5 h; at 7.69 µM (top of the series) unless noted. The procedure, abridged:
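Normalization used AC90 stimulation (300 pM IL-6) and AC90 inhibition (125 nM pan-JAK inhibitor at 40 pM IL-6). The underlying signal is SIE-driven beta-lactamase in ME-180 cells after 5 h IL-6 exposure with compound.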

Test [7] has as its target Glucocorticoid receptor (Homo sapiens) (UniProt P04150). Put plainly: GR-GFP Redistribution (AID 450;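 active means compounds whose dose series gives a full or clear partial fitted curve of increased nuclear translocation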; further: potency means the concentration at half of the fitted maximal effect). The note with it: U2OS GR-GFP nuclear translocation, laser cytometry, 2 h.
Test [8] concerns the target Mitogen-activated protein kinase 10 (Mus musculus) (UniProt Q61831). Put plainly: JNK3 AlphaScreen Assay (AID 530; active means well fitted curve in either direction with a large enough effect, not every such curve was filed as active;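 further: kinase came from lysate of stimulated human HepG2 cells; signal reports phosphorylation of biotinylated GST-cJun 1-79 at Ser73 with 10 µM ATP; on the % scale 0 is the no-effect control and ±100 the full control effect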). The procedure, abridged: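 Kinase buffer: 20 mM Tris-HCl pH 7.6, 10 mM MgCl2, 1 mM DTT, 0.1 mM Na3VO4, 0.01% Tween-20; ATP 10 uM. Substrate biotin-GST-cJun(1-79), enzyme from activated HepG2 lysates. Detection by Ser73 phospho-antibody AlphaScreen.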
Test [9] concerns the target Cytochrome P450 3A4 (Homo sapiens) (UniProt P08684). Put plainly: qHTS Assay for Inhibitors and Substrates of Cytochrome P450 3A4 (AID 884). Further: potency means the concentration at half of the fitted maximal effect; nearly all actives have a fitted effect of over 50% in size. The procedure, abridged:
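Luminescent readout of luciferin produced by CYP3A4 (20 nM) dealkylation of Luciferin-PPXE, 25 uM (its KM). NADPH-driven reaction ran 60 min at RT after 10 min compound preincubation; data scaled to 57 uM ketoconazole as 100% inhibition.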

The target is the same in test [10]. Put plainly: qHTS Assay for Activators of Cytochrome P450 3A4 (AID 885). Further: nearly all actives have a fitted effect of over 65% in size. The gist of the method: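 Human CYP3A4 dealkylates Luciferin-PPXE to luciferin, which luciferase detection converts to light. Substrate was at its KM (25uM), buffer 200mM KPO4, reaction 60 min at RT.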
Test [11] deals with Cytochrome P450 2D6 (Homo sapiens) (UniProt P10635). Briefly: qHTS Assay for Inhibitors and Substrates of Cytochrome P450 2D6 (AID 891). Further: potency means the concentration at half of the fitted maximal effect; nearly all actives have a fitted effect of over 60% in size. The procedure, abridged: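 Luminescent read-out of luciferin formed by 5 nM human CYP2D6 demethylating 30 uM Luciferin-ME EGE (Km level) over 60 min at room temperature after NADPH regeneration addition. Data normalized to full inhibition by 1.43 uM quinidine.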

In test [12] the target is Cytochrome P450 2C19 (Homo sapiens) (UniProt P33261). Briefly: qHTS Assay for Inhibitors and Substrates of Cytochrome P450 2C19 (AID 899). Further: potency means the concentration at half of the fitted maximal effect; nearly all actives have a fitted effect of over 60% in size. The gist of the method:
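5nM enzyme + 10uM Luciferin-H EGE (=KM), 50mM KPO4; cpd pin-transferred, 10 min 37C; NADPH regen, 60 min 37C; stopped w/ luciferin detection reagent, 20 min; luminescence. Normalized to 57uM ketoconazole (AC100).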

Test [13] is described as follows: Confirmation and Secondary Assay for Modulators of Hemoglobin Beta Chain Splicing at IVS2 654 locus (AID 910).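 Further: HeLa cells stably carrying EGFP split by mutant beta-globin IVS2-654 intron; per-well total GFP intensity by laser scanning cytometry after 2-day treatment; % of control where 0% means no effect.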 The procedure, abridged:
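Readout: per-well total peak green fluorescence (488 nm ex, 500–520 nm em) from objects 5–250 µm, reflecting correct splicing of an EGFP-654 reporter. Compounds were applied for 2 days at 37 °C to overnight-plated HeLa EGFP-654 cells; controls were DMSO and 500 nM IVS2-654 PNA.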

Test [14] is described as follows: Confirmation and Secondary Assay for Modulators of Hemoglobin Beta Chain Splicing at IVS2 705 locus (AID 930).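 Further: HeLa cells stably expressing the EGFP-705 splicing reporter; GFP fluorescence per well restored by corrected splicing of the IVS2-705 intron in EGFP; % of control where 0% means no effect.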 The procedure, abridged:
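Per-well GFP, captured at 1 x 8 µm resolution with 488 nm excitation, served as the read-out for HeLa EGFP-705 cells incubated 2 days with test compound versus DMSO.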

Test [15] can be described thus: qHTS Assay for Lipid Storage Modulators (AID 1519; calls by dose curve). The settings on record: Drosophila S3 cells, BODIPY lipid droplet/cell ratio, laser cytometry, cells loaded with oleic acid. The procedure, abridged: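 Cells seeded at 5,000 per well were treated with compounds over a concentration series and loaded with oleic acid (400 uM, as added). Lipid droplet fluorescence (488 nm excitation, 500-530 nm channel) was read by laser-scanning cytometry and normalized to 20 uM Triacsin C.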

The target of test [16] is Ubiquitin carboxyl-terminal hydrolase 1 (Homo sapiens) (UniProt O94782). Put plainly: Inhibitors of USP1/UAF1: Pilot qHTS (AID 504865).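 Further: rhodamine fluorescence freed from ubiquitin-rhodamine substrate followed over time; top concentration of the series differs between compounds; on the % scale 0 is the no-effect control and ±100 the full control effect; nearly all actives have a fitted effect of over 35% in size.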 The gist of the method:
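Enzyme-free wells gave the negative control, while test wells held 1nM USP1/UAF1 preincubated with compound for 15 min at room temperature. Ub-Rho at 150nM final started the reaction, and fluorescence at 480/540 nm was recorded kinetically.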

Test [17] can be described thus: Primary qHTS for small molecule stabilizers of the endoplasmic reticulum resident proteome: Secreted ER Calcium Modulated Protein (SERCaMP) assay (AID 1508630). Further: on the % scale 0 is the no-effect control and ±100 the full control effect. The procedure, abridged: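 The SH-SY5Y reporter protocol was run at 3 concentrations up to 38.3 uM (primary) or 11 concentrations (follow-up): 16 h compound, 100 nM thapsigargin for 4 h, then extracellular luciferase luminescence.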

A short description of test [18]: NFAT Signaling Pathway (AID 444; active means well fitted curve in either direction with a large enough effect, not every such curve was filed as active). The settings on record: Jurkat NFAT-bla M1, carbachol, beta-lactamase ratio, 5 h; at 7.69 µM (top of the series) unless noted. The gist of the method: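 Read-out: CCF4 FRET ratio (460 nm/530 nm) after 1 h RT dye loading, used for %activity and AC50 from titration series. Cells: Jurkat NFAT-β-lactamase/M1 line, treated with compound plus 1 uM carbachol for 5 h, 37 °C.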

The target of test [19] is Glucocorticoid receptor (Homo sapiens) (UniProt P04150). Briefly: GR-EFC Redistribution (AID 451; calls by dose curve; further: potency means the concentration at half of the fitted maximal effect). The settings on record: CHO-K1 GR-EFC translocation, beta-gal luminescence, 2 h. The gist of the method: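 Translocation of GR-ED fusion to nuclear EA restores b-gal, read by luminescence after 1 h room-temperature detection. Engineered CHO-K1 biosensor cells, 1,000/well, exposed 2 h at 37 C to titrations up to 46 uM final.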

The target of test [20] is 3',5'-cyclic-AMP phosphodiesterase 4B (Homo sapiens) (UniProt Q07343). Briefly: qHTS Assay for Inhibitors of PDE-IV (AID 607; active means well fitted activation curve with a large enough effect in the main read-out, with a control signal flat, not every such curve was filed as active; further: % of control where 0% means no effect). The gist of the method:
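HEK293 ACTOne cells with CNG channel (1000/well), endogenous PDE4; membrane potential dye, compounds up to 22.9 uM final. Fluorescence Ex 535/Em 590; RO 20-1724 (100 uM final) as reference.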

The target in test [21] is Dual specificity protein kinase CLK4 (Homo sapiens) (UniProt Q9HAZ1). Put plainly: qHTS Assay for Inhibitors of CDC-like Kinase 4 (Kinase-Glo Assay) (AID 1770). Further: potency means the concentration at half of the fitted maximal effect; nearly all actives have a fitted effect of over 65% in size. The procedure, abridged:
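Clk4 25 nM, RS peptide 100 uM, ATP 1 uM, pH 7.5 Tris, 10 mM MgCl2, 2.5 mM DTT; 4.5 h RT; ATP depletion read by Kinase-Glo luminescence.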

The target is the same in test [22]. Put plainly: qHTS Assay for Inhibitors of CDC-like Kinase 4 (ADP-Glo Assay) (AID 1771). Further: potency means the concentration at half of the fitted maximal effect; nearly all actives have a fitted effect of over 70% in size. The procedure, abridged: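 25 nM Clk4, 100 uM RS peptide, 1 uM ATP (final); 2 mM MgCl2, 0.5 mM EGTA, 2.5 mM DTT, 0.01% Triton X-100; 1 hr RT. ADP-Glo readout: ATP depletion 45 min, conversion/luciferase 30 min, luminescence.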
Test [23] has the same target. Briefly: qHTS Assay for Inhibitors of CDC-like Kinase 4 (ADP-FP Assay) (AID 1795). Further: potency means the concentration at half of the fitted maximal effect; nearly all actives have a fitted effect of over 60% in size. The gist of the method:
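Kinase activity was followed as ADP output, converted from fluorescence polarization with a calibration curve. Reactions ran one hour at low ATP (1 uM) with RS peptide substrate.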

Dual specificity protein kinase CLK4 (Homo sapiens), sequence (Q9HAZ1 whole entry, looked up): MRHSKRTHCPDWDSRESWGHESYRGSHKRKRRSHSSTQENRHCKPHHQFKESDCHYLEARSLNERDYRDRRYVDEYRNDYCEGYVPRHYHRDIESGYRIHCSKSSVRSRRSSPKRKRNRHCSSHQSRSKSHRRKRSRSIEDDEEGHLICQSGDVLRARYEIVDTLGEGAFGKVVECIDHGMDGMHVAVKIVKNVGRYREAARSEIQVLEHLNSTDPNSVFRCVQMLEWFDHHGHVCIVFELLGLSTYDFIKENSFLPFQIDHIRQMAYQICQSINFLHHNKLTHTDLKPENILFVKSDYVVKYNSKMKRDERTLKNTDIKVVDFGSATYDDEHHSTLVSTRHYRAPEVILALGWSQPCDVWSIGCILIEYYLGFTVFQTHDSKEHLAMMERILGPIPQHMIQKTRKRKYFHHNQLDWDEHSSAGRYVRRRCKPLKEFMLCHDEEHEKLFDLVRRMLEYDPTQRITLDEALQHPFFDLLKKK
Calcium and integrin-binding protein 1 (Homo sapiens), sequence (Q99828 whole entry, looked up): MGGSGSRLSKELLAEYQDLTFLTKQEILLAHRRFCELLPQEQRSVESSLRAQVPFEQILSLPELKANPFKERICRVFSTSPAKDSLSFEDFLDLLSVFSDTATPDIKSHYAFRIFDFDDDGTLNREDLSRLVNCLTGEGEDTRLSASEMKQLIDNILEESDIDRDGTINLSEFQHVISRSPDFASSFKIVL
Cytochrome P450 3A4 (Homo sapiens), sequence (P08684 whole entry, looked up): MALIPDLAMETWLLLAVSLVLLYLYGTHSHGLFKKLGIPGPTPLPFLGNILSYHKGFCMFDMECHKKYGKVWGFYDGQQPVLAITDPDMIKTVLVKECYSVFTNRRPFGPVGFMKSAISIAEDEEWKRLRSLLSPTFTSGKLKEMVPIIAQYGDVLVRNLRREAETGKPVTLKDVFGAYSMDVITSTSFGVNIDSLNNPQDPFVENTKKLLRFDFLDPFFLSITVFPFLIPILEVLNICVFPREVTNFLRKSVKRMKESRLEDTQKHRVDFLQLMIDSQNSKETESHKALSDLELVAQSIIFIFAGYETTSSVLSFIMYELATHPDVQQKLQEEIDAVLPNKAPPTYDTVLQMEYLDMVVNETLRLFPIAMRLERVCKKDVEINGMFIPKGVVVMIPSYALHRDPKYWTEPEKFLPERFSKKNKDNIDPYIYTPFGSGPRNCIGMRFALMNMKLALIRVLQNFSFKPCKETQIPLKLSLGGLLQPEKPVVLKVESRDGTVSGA
N-terminal Xaa-Pro-Lys N-methyltransferase 1 (Homo sapiens), sequence (Q9BV86 whole entry, looked up): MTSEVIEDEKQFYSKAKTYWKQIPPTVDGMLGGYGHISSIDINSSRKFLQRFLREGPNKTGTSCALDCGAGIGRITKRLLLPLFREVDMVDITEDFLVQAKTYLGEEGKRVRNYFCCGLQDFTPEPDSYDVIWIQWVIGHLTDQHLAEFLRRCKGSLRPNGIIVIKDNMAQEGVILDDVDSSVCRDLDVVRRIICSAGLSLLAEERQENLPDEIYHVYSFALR
Cytochrome P450 2C19 (Homo sapiens), sequence (P33261 whole entry, looked up): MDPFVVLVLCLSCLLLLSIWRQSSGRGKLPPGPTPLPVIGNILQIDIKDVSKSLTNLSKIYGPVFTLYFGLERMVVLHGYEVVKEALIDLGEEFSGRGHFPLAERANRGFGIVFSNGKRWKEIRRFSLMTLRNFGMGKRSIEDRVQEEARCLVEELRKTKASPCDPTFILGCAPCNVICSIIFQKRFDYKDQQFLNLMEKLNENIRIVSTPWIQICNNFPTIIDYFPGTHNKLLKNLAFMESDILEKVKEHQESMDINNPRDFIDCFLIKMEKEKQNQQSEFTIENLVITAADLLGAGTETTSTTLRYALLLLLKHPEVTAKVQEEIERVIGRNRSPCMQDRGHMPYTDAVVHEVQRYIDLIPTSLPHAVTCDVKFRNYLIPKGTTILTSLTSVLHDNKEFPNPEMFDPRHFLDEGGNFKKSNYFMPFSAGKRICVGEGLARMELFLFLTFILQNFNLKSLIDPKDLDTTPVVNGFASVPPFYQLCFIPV
Ubiquitin carboxyl-terminal hydrolase 1 (Homo sapiens), sequence (O94782 whole entry, looked up): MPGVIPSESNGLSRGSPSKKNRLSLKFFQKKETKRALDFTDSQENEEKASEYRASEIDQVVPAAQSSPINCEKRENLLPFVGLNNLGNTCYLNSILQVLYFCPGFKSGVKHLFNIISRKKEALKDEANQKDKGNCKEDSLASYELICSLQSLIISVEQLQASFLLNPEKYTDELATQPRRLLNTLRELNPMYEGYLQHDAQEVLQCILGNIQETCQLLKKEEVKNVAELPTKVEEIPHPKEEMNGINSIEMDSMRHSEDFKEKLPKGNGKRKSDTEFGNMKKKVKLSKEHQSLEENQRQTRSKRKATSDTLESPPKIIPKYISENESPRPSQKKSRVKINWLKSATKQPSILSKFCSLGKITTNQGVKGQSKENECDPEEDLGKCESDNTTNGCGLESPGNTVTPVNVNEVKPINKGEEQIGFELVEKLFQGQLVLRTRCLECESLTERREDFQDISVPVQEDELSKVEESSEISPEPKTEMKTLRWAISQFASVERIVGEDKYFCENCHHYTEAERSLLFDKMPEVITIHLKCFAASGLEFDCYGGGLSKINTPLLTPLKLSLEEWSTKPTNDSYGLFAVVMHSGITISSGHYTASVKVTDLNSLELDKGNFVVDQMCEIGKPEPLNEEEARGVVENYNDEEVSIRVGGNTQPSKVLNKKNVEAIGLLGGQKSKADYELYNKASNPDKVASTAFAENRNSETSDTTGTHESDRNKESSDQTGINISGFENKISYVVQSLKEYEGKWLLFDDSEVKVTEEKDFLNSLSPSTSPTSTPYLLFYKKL
Glucocorticoid receptor (Homo sapiens), sequence (P04150 whole entry, looked up, the tested form may be a part): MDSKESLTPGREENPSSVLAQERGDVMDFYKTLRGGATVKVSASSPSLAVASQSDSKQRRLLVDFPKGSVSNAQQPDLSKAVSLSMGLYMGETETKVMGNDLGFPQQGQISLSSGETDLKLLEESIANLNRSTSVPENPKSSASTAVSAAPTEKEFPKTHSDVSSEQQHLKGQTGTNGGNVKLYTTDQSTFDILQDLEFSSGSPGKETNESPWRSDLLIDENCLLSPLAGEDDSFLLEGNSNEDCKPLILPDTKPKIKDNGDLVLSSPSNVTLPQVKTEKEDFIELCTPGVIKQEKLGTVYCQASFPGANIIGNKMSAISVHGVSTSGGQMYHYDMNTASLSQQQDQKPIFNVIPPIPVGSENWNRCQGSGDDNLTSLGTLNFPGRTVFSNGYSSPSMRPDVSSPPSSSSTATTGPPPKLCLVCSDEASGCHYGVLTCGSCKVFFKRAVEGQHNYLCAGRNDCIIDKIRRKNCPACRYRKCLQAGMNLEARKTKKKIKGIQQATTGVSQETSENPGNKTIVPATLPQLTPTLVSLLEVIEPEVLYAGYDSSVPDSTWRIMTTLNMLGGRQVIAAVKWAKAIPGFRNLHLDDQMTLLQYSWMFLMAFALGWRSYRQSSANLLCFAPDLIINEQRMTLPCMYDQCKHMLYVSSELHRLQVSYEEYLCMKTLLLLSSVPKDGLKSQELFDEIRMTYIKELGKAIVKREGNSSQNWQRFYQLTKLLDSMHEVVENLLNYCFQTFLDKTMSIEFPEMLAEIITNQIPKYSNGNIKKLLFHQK
Cytochrome P450 1A2 (Homo sapiens), sequence (P05177 whole entry, looked up): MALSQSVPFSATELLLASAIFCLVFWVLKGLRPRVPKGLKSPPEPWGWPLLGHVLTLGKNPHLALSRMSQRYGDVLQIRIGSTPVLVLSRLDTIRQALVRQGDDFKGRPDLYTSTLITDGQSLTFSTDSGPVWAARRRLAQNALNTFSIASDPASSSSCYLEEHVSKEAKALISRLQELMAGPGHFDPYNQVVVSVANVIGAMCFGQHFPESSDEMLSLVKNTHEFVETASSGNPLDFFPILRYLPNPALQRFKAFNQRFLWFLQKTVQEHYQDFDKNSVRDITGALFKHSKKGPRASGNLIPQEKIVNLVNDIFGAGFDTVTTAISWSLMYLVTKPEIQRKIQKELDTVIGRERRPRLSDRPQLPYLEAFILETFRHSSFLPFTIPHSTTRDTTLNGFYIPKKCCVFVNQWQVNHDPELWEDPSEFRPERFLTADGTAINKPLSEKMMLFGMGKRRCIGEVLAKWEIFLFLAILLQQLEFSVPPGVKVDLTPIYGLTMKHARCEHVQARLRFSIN
Cytochrome P450 2D6 (Homo sapiens), sequence (P10635 whole entry, looked up): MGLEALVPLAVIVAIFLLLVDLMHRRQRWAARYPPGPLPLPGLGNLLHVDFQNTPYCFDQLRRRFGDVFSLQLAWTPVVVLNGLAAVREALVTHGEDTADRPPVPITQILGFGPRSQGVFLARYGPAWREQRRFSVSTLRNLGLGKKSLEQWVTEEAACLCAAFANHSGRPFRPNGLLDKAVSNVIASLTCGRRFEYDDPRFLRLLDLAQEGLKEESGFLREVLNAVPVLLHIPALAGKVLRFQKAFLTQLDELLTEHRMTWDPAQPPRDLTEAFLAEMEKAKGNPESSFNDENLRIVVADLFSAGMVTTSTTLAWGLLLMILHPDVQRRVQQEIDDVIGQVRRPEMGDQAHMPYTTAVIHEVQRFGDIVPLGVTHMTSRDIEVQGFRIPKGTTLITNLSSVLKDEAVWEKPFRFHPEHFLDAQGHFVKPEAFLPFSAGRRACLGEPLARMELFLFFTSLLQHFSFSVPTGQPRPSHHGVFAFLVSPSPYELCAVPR
Lysosomal acid glucosylceramidase (Homo sapiens), sequence (P04062 whole entry, looked up): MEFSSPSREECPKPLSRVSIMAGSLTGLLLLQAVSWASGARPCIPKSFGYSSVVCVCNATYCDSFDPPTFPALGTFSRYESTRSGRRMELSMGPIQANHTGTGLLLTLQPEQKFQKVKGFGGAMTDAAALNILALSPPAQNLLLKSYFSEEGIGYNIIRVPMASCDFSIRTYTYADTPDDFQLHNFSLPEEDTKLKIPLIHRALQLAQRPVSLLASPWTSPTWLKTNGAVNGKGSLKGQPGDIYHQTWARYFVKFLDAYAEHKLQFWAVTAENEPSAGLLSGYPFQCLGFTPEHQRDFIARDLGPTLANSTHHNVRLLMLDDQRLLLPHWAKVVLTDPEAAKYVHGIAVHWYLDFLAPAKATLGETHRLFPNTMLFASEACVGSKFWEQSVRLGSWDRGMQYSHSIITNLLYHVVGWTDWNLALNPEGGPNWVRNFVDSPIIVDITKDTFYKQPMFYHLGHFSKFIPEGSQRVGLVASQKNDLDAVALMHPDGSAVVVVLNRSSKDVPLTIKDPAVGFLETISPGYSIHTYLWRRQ

Regarding `Cc1cnc(NC(=O)c2cc(S(=O)(=O)N(C)C)ccc2N2CCCC2)s1`, the Potency entry in [1] was “inactive”. Moreover, in test [2], the Potency is 8.91 µM (active).

Regarding `Cc1nc(C)c(-c2ccc3ncnc(NCc4ncc[nH]4)c3c2)s1`, in test [1], the Potency entry was “inactive”. In addition, the Potency in test [3] is 39.8 µM (active).

Turning to `c1cncc(-c2ccc3ncnc(NCc4cccs4)c3c2)c1`, the Potency result in [1] is “inactive”. Also, the Potency in [3] was 39.8 µM (active).

Consider `CN(Cc1ccco1)c1ncnc2ccc(-c3cccnc3)cc12`, for which the Potency is > 11.4 µM (inactive) in [4]; 0.316 µM (active) in [5]; > 46 µM (inactive) in [7]; 3.98 µM (active) in test [9]; 2 µM (active) in [11]; 7.94 µM (active) in [12]. Besides, the activity, negative = inhibition in test [6] was -12.5% (inactive). Also, the call in [8], in test [13] and in test [14] was inactive. For the same molecule, the Potency result in test [10], in test [16], in [1] and in test [17] was “inactive” throughout. In addition, in test [15] (at 57.5 µM (top of the series)), the activity change, negative = inhibition was 2.3% (inactive). The values for the max response in test [15] (measured here: cell count channel max response) and in test [15] (measured here: lipid channel max response) were -8.64% and -5.56%, respectively.

For the molecule `c1cncc(CNc2ncnc3ccc(-c4ccoc4)cc23)c1`, the Potency in test [5] was 0.316 µM (active); in test [19] it was > 46 µM (inactive); in test [9] it was 1.58 µM (active); in [12] it was 0.0251 µM (active); in test [21] it was 2.82 µM (active); in test [22], 1.58 µM (active). Moreover, the Potency in test [23] was 0.794 µM (active). In addition, the activity change, negative = inhibition in [18] was 2.59% (inactive). Also, in test [6], the activity, negative = inhibition is -13.4% (inactive). The outcome in [8] was inactive. The Potency result in test [20], in test [16], in test [1] and in [17] was “inactive” each time.
